In PubChem BioAssay AID620 (Sanford-Burnham Center for Chemical Genomics, 2007):
The campaign covered roughly 87,000 compounds. About 360 (0.41%) were called active. The sample holds actives, similar compounds and a random draw of the others, so the mix is not that of the screen. No stated cut-off is given here; in the data, active means cytotoxicity above about 50%; inactive means the rest.

Assay: cytotoxicity in HT1080 fibrosarcoma cells, cell-based, fluorescence readout (AID 620);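 further: cells exposed to compound overnight then 4 h with Alamar Blue; 0% = vehicle DMSO and 100% = killing control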
Conditions: HT1080 viability, at 10 µM, hits give high values

| SMILES | cytotoxicity |
| --- | --- |
| COc1ccc(S(=O)(=O)N2CCN(S(=O)(=O)c3ccc4c(c3)OCCO4)CC2)cc1 | 2.3% (inactive) |
| COc1ccccc1NC(=O)Cn1nc(C(F)(F)F)c2c1CCCC2 | -0.3% (inactive) |
| CCCSc1ccc2nc(NC(=O)OC)[nH]c2c1 | 40% (inactive) |
| COc1ccc(OC)c(NC(=O)c2[nH]c(C)c(C(C)=O)c2C)c1 | 11.3% (inactive) |
| CC(C)(C)N(Cc1ccccc1)C(=O)c1ccc2c(c1)OCCO2 | -6.6% (inactive) |
| CCOC(=O)CNC(=O)CSc1nnc(Cn2c(=O)sc3ccccc32)n1C | -4.4% (inactive) |
| CCOc1ccc2nc(SCC(=O)NC(=O)NCc3ccco3)[nH]c2c1 | -12.9% (inactive) |
| COC(=O)N1[C@H](C)C=C[C@]1(Cc1ccccc1)C(=O)OC | -24.7% (inactive) |
| Cc1cc(C(=O)OCC(=O)NCc2ccco2)c(C)n1-c1ccc(F)cc1 | 63.7% (active) |
| COC(F)(C(=O)Nc1ccc2c(c1)C(=O)NC2=O)C(F)(F)F (centres undefined) | 0.1% (inactive) |
| CC(=O)Nc1cc(-c2ccc(Cl)cc2)nn1-c1ccccc1 | 1.4% (inactive) |
| CCOc1ccc(NC2=NC(C(=O)NCc3ccccc3)CC(=O)N2)cc1 (centres undefined) | 7.4% (inactive) |
| COCCn1c(SCC#N)nnc1-c1ccccc1 | 22.4% (inactive) |
| COc1ccccc1-c1nnc2sc(-c3ccc(N(C)C)cc3)nn12 | 33.1% (inactive) |
| COc1ccc(S(=O)(=O)N2c3cc(Cl)ccc3Oc3nc4ccccc4nc32)cc1 | 70.2% (active) |
| CC(C)N=C(NC#N)SCc1ccccc1 | 0.9% (inactive) |
| CC(C)CCn1c(N)c(S(=O)(=O)c2cccs2)c2nc3ccccc3nc21 | 57% (active) |
| Cc1nc2nc(SCC(=O)NCc3ccco3)nn2c(C)c1Cc1c(F)cccc1Cl | -13.6% (inactive) |
| COc1ccccc1NC(=O)N(Cc1ccco1)Cc1cc2cccc(C)c2[nH]c1=O | -8% (inactive) |
| Cc1cc(C(=O)OCC(=O)N2CCN(C(=O)c3ccco3)CC2)c(C)n1-c1ccc(F)cc1 | -4.9% (inactive) |
| CCOc1ccccc1NC(=O)CN(c1cc(C)cc(C)c1)S(=O)(=O)c1c(C)noc1C | -7.8% (inactive) |
| CCOC(=O)c1c(C)sc2c1N(C(=O)CCl)c1cc(Cl)ccc1S2 | 87.2% (active) |

| SMILES | cytotoxicity |
| --- | --- |
| Cc1ccc(C(=O)N2CCC(C(N)=O)CC2)cc1C | -2.5% (inactive) |
| CCOC(=O)CSC1=C(C#N)C(c2ccc(C)o2)CC(=O)N1 (centres undefined) | 59.5% (active) |
| O=C(CNc1cccc2ccccc12)N/N=C/C(Br)=C/c1ccccc1 | 1.9% (inactive) |
| COC(=O)[C@@]1(Cc2ccccc2)[C@H]2c3cc(C(=O)N(C)C)n(Cc4ccc(S(C)(=O)=O)cc4)c3C[C@H]2CN1C(=O)c1ccccc1 | 2.9% (inactive) |
| NC(=O)C1CCN(C(=S)c2cccs2)CC1 | 8.7% (inactive) |
| Cc1cc(NC(=O)COc2ccccc2)n(-c2ccccc2)n1 | 7.7% (inactive) |
| Cc1ccc(C(=O)N2c3ccccc3N(Cc3ccccc3)C(=O)C2(C)C)cc1 | -12.6% (inactive) |
| CCCC1(C)SC(NC(C)=O)=NN1C(C)=O (centres undefined) | -1.8% (inactive) |
| CC(CN1CCCCC1)OC(=O)Cc1ccc(Cl)cc1 (centres undefined) | -6.9% (inactive) |
| Cc1noc(C)c1CSc1nc2[nH]ncc2c(=O)n1-c1ccccc1 | 60.4% (active) |
| Nc1ccc2c(c1)C(=O)C(=O)c1ccccc1-2 | 92.7% (active) |
| Cc1nc(CSc2nc3[nH]ncc3c(=O)n2-c2ccccc2)cs1 | -1.5% (inactive) |
| COc1ccc(C2CC(=O)N3C(=C2C#N)SCC3(O)c2ccccc2)cc1 (centres undefined) | 5.5% (inactive) |
| CCOC(=O)CSc1nnc(Cn2c(=O)sc3ccccc32)n1C | 1.9% (inactive) |
| O=C(OCn1ncc(Br)c(Br)c1=O)c1ccccc1Cl | 40% (inactive) |
| Cc1cc(C(=O)CSc2nncs2)c(C)n1-c1ccc2c(c1)OCO2 | 24.4% (inactive) |
| O=C(N1CCN(CCO)CC1)N1c2ccccc2C=Cc2ccccc21 | 3.2% (inactive) |
| COc1ccccc1OCCn1cc(C#N)c2ccccc21 | -3.5% (inactive) |
| Cc1cccc(C)c1NC(=O)CSc1nc(-c2ccco2)cc(C(F)(F)F)n1 | 3.3% (inactive) |
| COc1ccccc1N1CCN(C(=O)c2cc3sccc3n2C)CC1 | -5.4% (inactive) |
| CCCSc1nnc(Sc2nnnn2-c2ccccc2)s1 | 60% (active) |
| Cc1ccc(NC(=O)CSc2nc(-c3ccco3)cc(C(F)(F)F)n2)cc1C | -8.6% (inactive) |

| SMILES | cytotoxicity |
| --- | --- |
| COc1cc(C(=O)N2CCN(c3cccc(C)c3C)CC2)cc(OC)c1OC | 62.4% (active) |
| O=C1CCc2cc(S(=O)(=O)N3CCCC3C(=O)N3CCN(c4ccccc4)CC3)ccc2N1 (centres undefined) | -3.8% (inactive) |
| O=C(CCc1ccccc1)Nc1ccc(Cl)cn1 | 52.1% (active) |
| O=S(=O)(N1CCOCC1)n1nnc2ccccc21 | -4.1% (inactive) |
| CCOc1ccc(-c2nnc3sc(-c4ccccc4OC)nn23)cc1 | 22% (inactive) |
| CCOc1cccc(N2C(=O)CC(N3CCC(C(N)=O)(N4CCCCC4)CC3)C2=O)c1 (centres undefined) | -6.9% (inactive) |
| COc1cccc(N2CCN(C(=O)c3[nH]c(C)c(C(C)=O)c3C)CC2)c1 | 51% (active) |
| COc1ccc(-c2cc(C(F)(F)F)nc(S(C)(=O)=O)n2)cc1OC | 10.4% (inactive) |
| C=CCSc1ncc(C#N)c(N)n1 | 14.9% (inactive) |
| C/C(=N\NC(=O)c1ccccn1)C12CC3CC(CC(C3)C1)C2 | -0.9% (inactive) |
| CC(C)Cn1c(=O)c2c(c3ccccc31)OC(C)C(=O)N2 (centres undefined) | -0.6% (inactive) |
| Cc1ccc(Nc2nc(N3CCOCC3)c3ccccc3n2)cc1 | -0.4% (inactive) |
| COc1ccc(OC)c(NC(=O)CN(c2ccc(C)cc2)S(=O)(=O)c2c(C)noc2C)c1 | 2.3% (inactive) |
| CCOC(=O)c1ccccc1NS(=O)(=O)c1ccccc1 | 37% (inactive) |
| COc1ccc(C(=O)Nn2c(C)ccc2C)cc1OC | -1% (inactive) |
| CCOC(=O)c1c(C)[nH]c(C(=O)OCC(=O)N2CCc3ccccc32)c1C | -4.1% (inactive) |
| CC(=O)c1ccc(NC(=O)C(Cc2ccccc2)NC(=O)c2ccco2)cc1 (centres undefined) | 16.9% (inactive) |
| Cc1noc(/C=C/c2ccco2)c1S(=O)(=O)N1CCC(C(=O)N(C)Cc2ccccc2)CC1 | -4.4% (inactive) |
| Cc1cccc2cc3c(N)c(C(=O)N4CCOCC4)sc3nc12 | 59% (active) |
| CCCCCOc1ccc(Br)cc1/C(C)=N/NC1=NCCN1 | 74.8% (active) |
